Many of the other results were omitted from the sample, so the strongest signals are more common in it than they were.
Experiments:
Assay in all cases: glycan array binding signal (z-score within array); higher = stronger binding
Conditions in all cases: glycan notation: IUPAC condensed, linker removed
[1] = target: Fuc(a1-2)Gal(b1-3)GlcNAc(b1-3)[Fuc(a1-2)Gal(b1-3)GlcNAc(b1-6)]GalNAc
How it was run: (§1)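 Columns mapping to the same glycan were averaged after glycan names were converted to IUPAC-condensed notation. The data come from 3228 arrays in the Consortium for Functional Glycomics database, limited to those with an available protein sequence. Binding is reported as a within-array Z-score averaged across arrays of one protein sequence and across linkers.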

[2] = target: Fuc(a1-2)Gal(b1-3)[Fuc(a1-4)]GlcNAc(b1-3)[Gal(b1-4)GlcNAc(b1-6)]Gal(b1-4)Glc
How it was run: as §1

[3] = target: Fuc(a1-2)Gal(b1-4)Fuc(a1-3)]GlcNAc(b1-2)Man(a1-3)[Fuc(a1-2)Gal(b1-4)[Fuc(a1-3)]GlcNAc(b1-2)Man(a1-6)]Man(b1-4)GlcNAc(b1-4)GlcNAc
How it was run: as §1

[4] = target: Fuc(a1-2)Gal(b1-4)[Fuc(a1-3)]GlcNAc
How it was run: as §1

[5] = target: Fuc(a1-2)Gal(b1-4)[Fuc(a1-3)]GlcNAc(b1-3)Gal(b1-4)[Fuc(a1-3)]GlcNAc(b1-3)Gal(b1-4)[Fuc(a1-3)]GlcNAc
How it was run: as §1

[6] = target: Fuc(a1-2)[Gal(a1-3)]Gal(b1-3)GlcNAc(b1-2)Man(a1-3)[Fuc(a1-2)[Gal(a1-3)]Gal(b1-3)GlcNAc(b1-2)Man(a1-6)]Man(b1-4)GlcNAc(b1-4)[Fuc(a1-6)]GlcNAc
How it was run: as §1

[7] = target: Fuc(a1-2)[Gal(a1-3)]Gal(b1-4)Glc
How it was run: as §1

[8] = target: Fuc(a1-2)[Gal(a1-3)]Gal(b1-4)GlcNAc(b1-3)GalNAc
How it was run: as §1

[9] = target: Fuc(a1-2)[Gal(a1-3)]Gal(b1-4)GlcNAc(b1-6)GalNAc
How it was run: as §1

[10] = target: Fuc(a1-2)[GalNAc(a1-3)]Gal(b1-4)GlcNAc(b1-2)Man(a1-3)[Fuc(a1-2)[GalNAc(a1-3)]Gal(b1-4)GlcNAc(b1-2)Man(a1-6)]Man(b1-4)GlcNAc(b1-4)[Fuc(a1-6)]GlcNAc
How it was run: as §1

[11] = target: Gal(b1-3)GlcNAc(b1-2)[Gal(b1-3)GlcNAc(b1-6)]Man(a1-6)[Gal(b1-3)GlcNAc(b1-2)Man(a1-3)]Man(b1-4)GlcNAc(b1-4)GlcNAc
How it was run: as §1

[12] = target: Gal(b1-3)GlcNAc(b1-3)Gal(b1-4)GlcNAc(b1-6)[Gal(b1-3)GlcNAc(b1-3)]Gal(b1-4)Glc
How it was run: as §1

[13] = target: Gal(b1-3)[Fuc(a1-4)]GlcNAc(b1-2)Man
How it was run: as §1

[14] = target: Gal(b1-4)GlcNAc(b1-2)[Gal(b1-4)GlcNAc(b1-6)]Man(a1-6)[Gal(b1-4)GlcNAc(b1-2)Man(a1-3)]Man(b1-4)GlcNAc(b1-4)[Fuc(a1-6)]GlcNAc
How it was run: as §1

[15] = target: Gal(b1-4)GlcNAc(b1-3)Gal(b1-4)GlcNAc(b1-2)Man(a1-3)[Gal(b1-4)GlcNAc(b1-3)Gal(b1-4)GlcNAc(b1-2)Man(a1-6)]Man(b1-4)GlcNAc(b1-4)[Fuc(a1-6)]GlcNAc
How it was run: as §1

[16] = target: Gal(b1-4)GlcNAc(b1-3)Gal(b1-4)GlcNAc(b1-3)Gal(b1-4)GlcNAc(b1-3)Gal(b1-4)GlcNAc(b1-2)Man(a1-3)[Gal(b1-4)GlcNAc(b1-3)Gal(b1-4)GlcNAc(b1-3)Gal(b1-4)GlcNAc(b1-3)Gal(b1-4)GlcNAc(b1-2)Man(a1-6)]Man(b1-4)GlcNAc(b1-4)GlcNAc
How it was run: as §1

[17] = target: Gal(b1-4)GlcNAc(b1-3)Gal(b1-4)GlcNAc(b1-3)Gal(b1-4)GlcNAc(b1-3)Gal(b1-4)GlcNAc(b1-3)Gal(b1-4)GlcNAc(b1-2)Man(a1-3)[Gal(b1-4)GlcNAc(b1-3)Gal(b1-4)GlcNAc(b1-3)Gal(b1-4)GlcNAc(b1-3)Gal(b1-4)GlcNAc(b1-3)Gal(b1-4)GlcNAc(b1-2)Man(a1-6)]Man(b1-4)GlcNAc(b1-4)GlcNAc
How it was run: as §1

[18] = target: Gal(b1-4)GlcNAc(b1-3)Gal(b1-4)GlcNAc(b1-3)[Gal(b1-4)GlcNAc(b1-3)Gal(b1-4)GlcNAc(b1-6)]GalNAc
How it was run: as §1

Gal3S(b1-3)GlcNAc = target: Gal3S(b1-3)GlcNAc
How it was run: as §1

[19] = target: Gal3S(b1-4)[Fuc(a1-3)]Glc6S
How it was run: as §1

B1: Protein L(B1-B4) (Finegoldia magna), Q51912 (protein)
chain: KEETPETPETDSEEEVTIKANLIFANGSTQTAEFKGTFEKATSEAYAYADTLKKDNGEYTVDVADKGYTLNIKFAGKEKTPEEPKEEVTIKANLIYADGKTQTAEFKGTFEEATAEAYRYADALKKDNGEYTVDVADKGYTLNIKFAGKEKTPEEPKEEVTIKANLIYADGKTQTAEFKGTFEEATAEAYRYADLLAKENGKYTVDVADKGYTLNIKFAGKEKTPEEPKEEVTIKANLIYADGKTQTAEFKGTFAEATAEAYRYADLLAKENGKYTADLEDGGYTINIRFAG
- glycan array binding signal (z-score) [1]: 2.77
- glycan array binding signal (z-score) [2]: -0.528
- glycan array binding signal (z-score) [3]: 1.7
- glycan array binding signal (z-score) [4]: -0.142
- glycan array binding signal (z-score) [5]: 0.159
- glycan array binding signal (z-score) [6]: 3.09
- glycan array binding signal (z-score) [7]: 0.047
- glycan array binding signal (z-score) [8]: 3.09
- glycan array binding signal (z-score) [9]: -0.474
- glycan array binding signal (z-score) [10]: 2.95
- glycan array binding signal (z-score) [11]: 0.177
- glycan array binding signal (z-score) [12]: -0.192
- glycan array binding signal (z-score) [13]: 1.5
- glycan array binding signal (z-score) [14]: 2.92
- glycan array binding signal (z-score) [15]: 0.486
- glycan array binding signal (z-score) [16]: 2.06
- glycan array binding signal (z-score) [17]: 0.528
- glycan array binding signal (z-score) [18]: 4.22
- glycan array binding signal (z-score) (Gal3S(b1-3)GlcNAc): -0.911
- glycan array binding signal (z-score) [19]: 2.28

From the supplement of paper PMC8728848
